High-throughput results from PubChem.
Most compounds without a hit are left out; they make up all but 2.4% or so of the library.
D2 antag = D2 dopamine receptor (human) antagonism | inhibition, % at 10 µM | hit rate 2% among 340,000 | HEK293 TREx D2 cells, calcium flux, dopamine EC80; in the data active = inhibition above about 30%; inactive = below that, where a call was filed; also: 0% is about no effect
Target sequence (P14416 whole entry, looked up): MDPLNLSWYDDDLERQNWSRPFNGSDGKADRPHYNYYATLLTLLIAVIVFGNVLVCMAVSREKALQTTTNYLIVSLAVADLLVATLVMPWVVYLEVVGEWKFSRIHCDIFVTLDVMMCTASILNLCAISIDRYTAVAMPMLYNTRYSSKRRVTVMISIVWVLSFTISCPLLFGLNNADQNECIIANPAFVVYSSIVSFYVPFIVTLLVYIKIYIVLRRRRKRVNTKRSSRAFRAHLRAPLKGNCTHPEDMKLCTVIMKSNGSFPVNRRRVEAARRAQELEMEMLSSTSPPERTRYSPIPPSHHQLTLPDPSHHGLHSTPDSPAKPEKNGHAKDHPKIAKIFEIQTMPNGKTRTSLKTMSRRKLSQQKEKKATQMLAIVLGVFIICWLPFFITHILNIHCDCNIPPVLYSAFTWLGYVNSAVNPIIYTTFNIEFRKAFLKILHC
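Dopamine at EC80 is the agonist stimulus; test compounds precede it by 180 s. Calcium flux read kinetically in a force-coupled, inducible HEK293 T-REx D2 cell line.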
D2 PAM-1 = positive allosteric modulators of human D2 dopamine receptor. hit rate 0.23% among 360,000. DiscoveRx D2 beta-arrestin cells, luminescence, 90 min; 100% = 57 uM dopamine signal. potentiation, % (concentration not given with the values); in the data active = potentiation above about 50%; inconclusive = mostly about 30% to 49%
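PathHunter beta-arrestin assay in DiscoveRx D2 cells. Compounds were added with an EC20 of dopamine (50 nM final) for 90 min at 37 deg C. Luminescence was read 1 h after detection reagent, with 57 uM dopamine as the EC100 control.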
D2 ag-1 = human D2 receptor agonism in beta-arrestin assay | P14416 | DiscoveRx PathHunter D2 beta-arrestin, luminescence, 90 min; 100% = 57 uM dopamine signal | activation, % (test concentration not listed) | hit rate 0.084% among 360,000; in the data active = activation above about 40%; inconclusive = between about 15% and that limit
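DiscoveRx PathHunter D2 beta-arrestin cells (2,100/well) attached overnight, then compound-stimulated 90 min at 37 C in HBSS/10 mM HEPES/0.1% Tween-20 buffer; beta-galactosidase complementation read by luminescence after 1 h at ambient temperature. Dopamine 57 uM final (EC100) as control.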
D2 ag-2 = D2 dopamine receptor (human) agonism | P14416 | HEK293 T-REx D2 cells, calcium flux agonist mode | activation, % at 2 µM | hit rate 0.53% among 340,000 | AID 485358;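 active = activation over 3 SD above normal in the single-dose calcium agonist read, cut at about 30% in these data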; also: 0% is about no effect
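Tetracycline-induced HEK293 Trex cells with D2 receptor force-coupled to calcium signaling, plated overnight at 30 C and loaded with no-wash calcium dye. Calcium flux read kinetically for 180 s after compound addition; responses flag agonists.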
D2 PAM-2 = positive allosteric modulators of human D2 dopamine receptor. P14416. potentiation, % at 10 µM. hit rate 0.34% among 340,000. AID 485347. HEK293 T-REx D2, calcium flux, EC20 dopamine potentiation;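 active = potentiation over 3 SD above the plate norm, cut at about 30% in these data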; also: 0% is about no effect
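Using a no-wash calcium dye in inducible, force-coupled HEK293 Trex cells expressing D2, we tracked fluorescence each second for 180 s after compound, then for 180 s after EC20 dopamine to detect augmented signalling.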
Active calls of the source: *; ? = inconclusive; / = no result given.

SMILES	D2 antag	D2 PAM-1	D2 ag-1	D2 ag-2	D2 PAM-2
O=C(/C=C/c1cccc(Br)c1)NC1CCN(Cc2ccccc2)CC1	71.8*	-23.5	-1.6	0.9	-25.1
COc1ccc(CC(=O)Nc2ccc(-c3noc(-c4cc(OC)c(OC)c(OC)c4)n3)cc2)cc1	-24.9	-15.8	3.1	-0.3	42.2*
O=C(CN1CCCC1)Nc1cc(C(F)(F)F)ccc1Cl	81.9*	-12.6	-5.6	-2.5	-19.7
Cc1ccc(C(=O)Nc2cccc(C(F)(F)F)c2)cc1Nc1cncnc1	33.2*	-1.3	3.3	-1.2	-23.4
N#Cc1cccc(N=Cc2c(O)ccc3ccccc23)c1	-7.6	?	5.4	-0.4	8.3
CC1CCN(CCCCOc2ccccc2F)CC1	81.5*	-22.7	-3.3	1.8	-32.1
O=S(=O)(c1ccc(Cl)cc1)c1nc(-c2ccccc2)oc1N1CCN(c2ccccc2)CC1	/	/	/	-1.3	13.8
CCN(CCCNC(=O)Cn1ncc2c3ccccc3n(C)c2c1=O)c1cccc(C)c1	/	/	/	-0.2	16.8
COc1cc(OC)cc(C(=O)N2CCC(N3CCCCCC3)CC2)c1	2.6	-8.1	-0.6	-0.5	38.0*
COc1cc(CNc2ccc(O)cc2)cc(Br)c1OCc1ccccc1F	2.5	76.8*	?	-2.0	5.8
O=C(N/N=C/c1cc2c(cc1Br)OCO2)c1cc2ccccc2o1	79.9*	-54.1	-2.7	-0.5	-25.0
COc1ccc(C2=CC(c3ccccc3Cl)n3nc(-c4ccc(C)cc4)nc3N2)cc1 (stereo not drawn)	/	/	/	-0.8	7.0
COc1ccc(NC(=O)C2(c3ccc(NC(=O)c4ccc(C)cc4)cc3)CCCC2)cc1	34.2*	8.4	0.4	-0.2	-4.3
COc1ccc(Nc2nc3cc(Cl)c(Cl)cc3n3cnnc23)cc1Cl	/	/	/	0.3	-2.2
C[C@H](NC(=O)c1nc[nH]c1C(=O)NC(c1ccccc1)c1ccccc1)C(=O)OC(C)(C)C	/	-10.7	-0.5	/	/
Nc1nnc(SCC(=O)Nc2ccccc2C(F)(F)F)s1	/	/	/	-1.9	8.2
O=C(CS(=O)(=O)c1cccc2nsnc12)NCc1ccccc1Cl	/	/	/	-8.7	13.4
CCCN1CCN(C(=O)Nc2cccc(C(F)(F)F)c2)CC1	51.6*	-15.2	-3.2	-1.2	-11.2
Clc1ccc(-c2nnnn2-c2ccc(Cl)c(Cl)c2)cc1Cl	-6.0	-0.4	-4.4	0.2	1.3
O=C(N/N=C/C(Br)=C/c1ccccc1)c1ccncc1	12.4	-24.7	-1.3	-0.2	-1.1
COc1ccc2oc(C)c(C(=O)NN)c2c1	9.8	1.4	2.4	-0.1	6.8
O=C(NCCc1ccccc1)c1cc(-c2ccc(Cl)cc2)on1	/	/	/	/	-5.7
Cc1cccc(NC(=O)[C@@H]2CCCN2C2=NS(=O)(=O)c3ccccc32)c1C	-7.5	-4.4	1.7	0.0	6.0
O=C1C(Nc2ccccc2)=C/C(=N/S(=O)(=O)c2cccs2)c2ccccc21	0.1	-1.7	-4.5	-2.1	6.8
O=C(COc1ccc(Br)cc1)NCCNC(=O)c1ccncc1	47.3*	-16.2	-8.4	0.0	-11.3
SMILES	D2 antag	D2 PAM-1	D2 ag-1	D2 ag-2	D2 PAM-2
CCOc1ccc(CN2C(=O)c3ccccc3Sc3ccc(C(=O)NCc4ccc(C)cc4)cc32)cc1	/	/	/	0.4	10.3
COc1ccc(CC(=O)Oc2ccc(C#N)cc2)cc1	7.9	-1.0	1.1	0.7	-1.5
Cc1cc(C)cc(N(CC(=O)N2CCCCCC2)S(C)(=O)=O)c1	34.2*	2.2	6.6	-0.7	-2.4
N/C(=N\OC(=O)c1ccccc1[N+](=O)[O-])c1cccnc1	-4.7	108.2*	?	0.7	-2.4
Cc1ccc(-n2nc3c(=O)n(CCCC(=O)NCCN4CCN(C)CC4)nc(C)c3c2C)cc1	19.9	-10.4	-2.9	0.3	-11.5
Cc1ccc(NC(=O)c2ccc(CN3CCc4ccccc4C3)cc2)cc1	16.6	-40.7	-8.6	1.0	-17.0
Oc1ccc(C(=S)N2CCCCCC2)cc1	37.0*	0.7	-0.1	-0.1	-3.4
COc1cc([C@@H]2Nc3c(F)cccc3[C@@H]3C=CC[C@@H]32)cc(Br)c1OC	/	/	/	16.0	-4.1
CCOc1ccc(-c2c(C(=O)N/N=C(\C)c3cccs3)nnn2-c2nonc2N)cc1	-16.8	-4.6	-9.1	3.8	74.1*
